Experimental data from PubChem BioAssay (NCATS).
Results filed as inconclusive are left out. Where a call stands in place of a potency, no number is given. Unmarked numbers belong to inactive results. Activity calls are given as the source filed them. The call rests on the fitted dose curve; in most records, active means well fitted cell-killing curve with a large enough effect; inconclusive means small, poorly fitted or top-dose-only effect; inactive means flat fitted curve, though single readings scatter.

Test: qHTS of pediatric cancer cell lines to identify multiple opportunities for drug repurposing: Primary screen for DAOY cells (AID 1347090); further: nearly all actives have a fitted effect of over 55% in size
Conditions: DAOY medulloblastoma viability, CellTiter-Glo luminescence, 48 h; series mostly up to 46 µM
Procedure, shortened: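 Viability measured as metabolically active cells via CellTiter-Glo luminescence following 48 hours of compound exposure, 11-point dilutions in confirmatory testing. 500-1,000 cells/well plated 5 hours before dosing; controls were DMSO and 2.3 µM bortezomib.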

Row | SMILES | Potency | activity change, negative = cytotoxic
1 | CC(C)N=C(N)/N=C(\N)Nc1ccc(Cl)cc1 | inactive | –
2 | Nc1ccc(C(=O)O)cc1 | inactive | –
3 | CCCCOc1ccc(OCCCN2CCOCC2)cc1 | inactive | –
4 | Cc1ccc(Nc2c(F)cccc2Cl)c(CC(=O)O)c1 | inactive | –
5 | Oc1cc(O)c2c(c1)O[C@H](c1ccc(O)c(O)c1)[C@H](O)C2 | inactive | –
6 | NC[C@H]1O[C@H](O[C@H]2[C@H](O[C@@H]3O[C@H](CO)[C@@H](O)[C@H]3O)C(O)[C@H](N)C[C@@H]2N)[C@H](N)[C@@H](O)[C@@H]1O (stereo not given in full) | – | 6.37% [at 9.22 µM]
7 | COc1cc(/C=C/C(=O)O[C@H]2CC[C@]34C[C@]35CC[C@]3(C)[C@@H]([C@H](C)CCC=C(C)C)CC[C@@]3(C)[C@@H]5CC[C@H]4C2(C)C)ccc1O | inactive | –
8 | CC1(C)O[C@@H]2C[C@H]3[C@@H]4CCC5=CC(=O)CC[C@]5(C)[C@@]4(F)[C@@H](O)C[C@]3(C)[C@]2(C(=O)CCl)O1 | inactive | –
9 | CNC(=O)CN(CCN(CCN(CC(=O)[O-])CC(=O)NC)CC(=O)[O-])CC(=O)[O-].O.[Gd+3] | inactive | –
10 | Cc1c(N(C)CS(=O)(=O)O)c(=O)n(-c2ccccc2)n1C | inactive | –
11 | CCOc1ccc(NC(=O)CC(C)O)cc1 (stereo not given) | inactive | –
12 | C/C=C/c1ccc(OC)cc1 | inactive | –
13 | OC[C@H]1O[C@H](O[C@]2(CCl)O[C@H](CCl)[C@@H](O)[C@@H]2O)[C@H](O)[C@@H](O)[C@H]1Cl | inactive | –
14 | CCN(CC)CCNC(=O)COc1ccc(Cl)cc1 | inactive | –
15 | Cc1cc(N)c2cc(NC(=O)Nc3ccc4nc(C)cc(N)c4c3)ccc2n1 | inactive | –
